# Data: article PMC7862700, “An all-to-all approach to the identification of sequence-specific readers for epigenetic DNA modifications on cytosine”
# Legend:
# Assay in all cases: DAPPL (digital affinity profiling via proximity ligation, sequencing); 10 mM Tris-HCl pH 7.5, 50 mM NaCl, 1 mM DTT, 4% glycerol, room temperature, 30 min; GST-TFs on glutathione beads, 16-mer random dsDNA library, 0.1% formaldehyde crosslink after washing; high values mean tight binding
# FLI1 = biological target: T1, FLI1 (Homo sapiens, UniProt Q01543 1-452); details: protein: recombinant; tags: N-terminal GST; dsDNA, one strand shown
# T1 sequence: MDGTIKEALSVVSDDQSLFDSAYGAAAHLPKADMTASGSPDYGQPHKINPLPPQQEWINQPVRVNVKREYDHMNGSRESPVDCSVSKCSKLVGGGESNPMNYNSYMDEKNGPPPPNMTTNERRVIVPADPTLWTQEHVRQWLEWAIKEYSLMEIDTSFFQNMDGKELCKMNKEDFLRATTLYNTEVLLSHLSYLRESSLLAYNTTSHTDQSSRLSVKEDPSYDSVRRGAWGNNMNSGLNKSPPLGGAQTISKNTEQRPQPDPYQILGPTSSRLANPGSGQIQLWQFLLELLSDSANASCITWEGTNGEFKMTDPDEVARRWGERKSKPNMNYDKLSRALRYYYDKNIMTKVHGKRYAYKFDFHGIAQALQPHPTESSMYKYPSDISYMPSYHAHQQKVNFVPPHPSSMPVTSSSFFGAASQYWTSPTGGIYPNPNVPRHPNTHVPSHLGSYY
# Procedure, shortened: (§1)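 Pools were built from human transcription factors expressed in yeast as GST fusions, captured on glutathione beads and DNA-barcoded, along with a tag-only sample. Incubation with 200 nmole of a 16-mer random double-stranded DNA library lasted 30 min at room temperature in Tris/NaCl/DTT/glycerol buffer, and was followed by washing, 0.1% formaldehyde crosslinking, proximity ligation, PCR amplification and Illumina NextSeq500 sequencing. Binding signal is the quotient of each hexamer's read frequency for a factor and its frequency for the tag-only sample.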
# ELK1 = biological target: T2, ELK1 (Homo sapiens, UniProt P19419 1-428); details: protein: recombinant; tags: N-terminal GST; dsDNA, one strand shown
# T2 sequence: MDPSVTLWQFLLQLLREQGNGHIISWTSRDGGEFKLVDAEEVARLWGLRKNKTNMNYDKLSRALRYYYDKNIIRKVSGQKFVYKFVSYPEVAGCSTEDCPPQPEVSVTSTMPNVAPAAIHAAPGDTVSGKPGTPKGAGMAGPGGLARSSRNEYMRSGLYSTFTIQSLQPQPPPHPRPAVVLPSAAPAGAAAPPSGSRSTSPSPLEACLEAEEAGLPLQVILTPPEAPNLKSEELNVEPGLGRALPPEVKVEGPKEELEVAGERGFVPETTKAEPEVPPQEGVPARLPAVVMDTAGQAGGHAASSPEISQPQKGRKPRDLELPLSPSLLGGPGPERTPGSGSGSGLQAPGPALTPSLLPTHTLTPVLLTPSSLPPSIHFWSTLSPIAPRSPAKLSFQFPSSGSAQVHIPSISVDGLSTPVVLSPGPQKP
# Procedure, shortened: as §1
# GABPA = biological target: T3, GABPA (Homo sapiens, UniProt Q06546 1-454); details: protein: recombinant; tags: N-terminal GST; dsDNA, one strand shown
# T3 sequence: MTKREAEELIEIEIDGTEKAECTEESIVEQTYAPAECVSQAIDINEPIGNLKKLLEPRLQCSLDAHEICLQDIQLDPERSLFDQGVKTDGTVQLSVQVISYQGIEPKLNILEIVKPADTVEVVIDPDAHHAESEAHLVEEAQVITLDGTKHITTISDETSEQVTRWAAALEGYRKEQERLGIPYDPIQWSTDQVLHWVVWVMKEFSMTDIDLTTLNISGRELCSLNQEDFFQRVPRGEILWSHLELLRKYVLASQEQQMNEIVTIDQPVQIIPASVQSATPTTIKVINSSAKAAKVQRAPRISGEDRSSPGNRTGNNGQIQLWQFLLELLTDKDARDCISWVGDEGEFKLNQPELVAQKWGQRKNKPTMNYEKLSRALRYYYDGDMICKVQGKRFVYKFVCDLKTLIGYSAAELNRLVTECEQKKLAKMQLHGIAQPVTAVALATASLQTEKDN
# Procedure, shortened: as §1
# ERG = biological target: T4, ERG (Homo sapiens, UniProt P11308 1-479); details: protein: recombinant; tags: N-terminal GST; dsDNA, one strand shown
# T4 sequence: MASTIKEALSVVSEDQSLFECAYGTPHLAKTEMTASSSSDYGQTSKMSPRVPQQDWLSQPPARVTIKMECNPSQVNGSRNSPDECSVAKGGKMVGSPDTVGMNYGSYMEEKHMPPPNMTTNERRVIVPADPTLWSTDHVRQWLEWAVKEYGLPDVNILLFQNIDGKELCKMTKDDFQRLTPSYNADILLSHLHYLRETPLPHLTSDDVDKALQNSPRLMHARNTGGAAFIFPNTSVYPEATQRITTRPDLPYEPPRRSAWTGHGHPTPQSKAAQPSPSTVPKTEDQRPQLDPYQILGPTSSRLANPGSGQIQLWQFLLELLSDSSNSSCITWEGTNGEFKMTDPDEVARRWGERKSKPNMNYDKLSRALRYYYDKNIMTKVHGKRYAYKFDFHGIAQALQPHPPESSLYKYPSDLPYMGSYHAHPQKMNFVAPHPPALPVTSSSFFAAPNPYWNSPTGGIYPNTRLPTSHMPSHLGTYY
# Procedure, shortened: as §1
# ELF1 = ELF1 (Homo sapiens, UniProt P32519 1-619); details: protein: recombinant; tags: N-terminal GST; dsDNA, one strand shown
# ELF1, sequence (P32519 whole entry): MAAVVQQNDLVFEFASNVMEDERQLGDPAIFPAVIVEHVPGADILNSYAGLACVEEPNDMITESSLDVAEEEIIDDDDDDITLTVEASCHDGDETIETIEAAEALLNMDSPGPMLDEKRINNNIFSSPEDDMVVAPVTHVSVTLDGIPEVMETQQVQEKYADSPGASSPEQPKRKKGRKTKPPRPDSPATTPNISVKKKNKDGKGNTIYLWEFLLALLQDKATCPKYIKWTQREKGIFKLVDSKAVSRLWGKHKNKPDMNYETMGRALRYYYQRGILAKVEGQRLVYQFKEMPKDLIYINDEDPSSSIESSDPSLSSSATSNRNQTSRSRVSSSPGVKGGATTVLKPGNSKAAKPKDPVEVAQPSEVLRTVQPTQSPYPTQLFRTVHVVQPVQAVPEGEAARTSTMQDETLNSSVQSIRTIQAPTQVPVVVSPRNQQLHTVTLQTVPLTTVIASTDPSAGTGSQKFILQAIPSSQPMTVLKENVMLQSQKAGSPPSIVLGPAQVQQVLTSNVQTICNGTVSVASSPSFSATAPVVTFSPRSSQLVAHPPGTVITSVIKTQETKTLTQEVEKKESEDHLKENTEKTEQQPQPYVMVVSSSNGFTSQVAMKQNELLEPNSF
# Procedure, shortened: as §1
# EHF = biological target: T5, EHF (Homo sapiens, UniProt Q9NZC4 1-300); details: protein: recombinant; tags: N-terminal GST; dsDNA, one strand shown
# T5 sequence: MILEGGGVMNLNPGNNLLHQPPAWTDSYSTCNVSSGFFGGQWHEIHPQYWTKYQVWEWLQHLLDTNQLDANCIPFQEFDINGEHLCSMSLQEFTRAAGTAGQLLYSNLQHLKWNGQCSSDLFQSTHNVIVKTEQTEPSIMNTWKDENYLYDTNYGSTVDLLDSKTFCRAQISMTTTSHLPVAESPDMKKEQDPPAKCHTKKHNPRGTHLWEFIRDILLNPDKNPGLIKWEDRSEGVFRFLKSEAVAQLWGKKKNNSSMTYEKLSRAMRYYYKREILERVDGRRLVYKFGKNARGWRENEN
# Procedure, shortened: as §1
# SPI1 = SPI1 (Homo sapiens, UniProt P17947 1-270); details: protein: recombinant; tags: N-terminal GST; dsDNA, one strand shown
# Procedure, shortened: as §1
# SPIB = SPIB (Homo sapiens, UniProt Q01892 1-262); details: protein: recombinant; tags: N-terminal GST; dsDNA, one strand shown
# SPIB, sequence (Q01892 whole entry): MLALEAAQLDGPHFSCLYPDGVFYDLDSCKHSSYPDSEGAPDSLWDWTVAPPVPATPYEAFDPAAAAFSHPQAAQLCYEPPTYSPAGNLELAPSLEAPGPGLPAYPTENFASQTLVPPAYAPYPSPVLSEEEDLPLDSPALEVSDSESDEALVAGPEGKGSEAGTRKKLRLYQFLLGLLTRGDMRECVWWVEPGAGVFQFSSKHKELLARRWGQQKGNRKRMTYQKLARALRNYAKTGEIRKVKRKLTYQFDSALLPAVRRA
# Procedure, shortened: as §1
# ELK3 = biological target: T6, ELK3 (Homo sapiens, UniProt P41970 1-407); details: protein: recombinant; tags: N-terminal GST; dsDNA, one strand shown
# T6 sequence: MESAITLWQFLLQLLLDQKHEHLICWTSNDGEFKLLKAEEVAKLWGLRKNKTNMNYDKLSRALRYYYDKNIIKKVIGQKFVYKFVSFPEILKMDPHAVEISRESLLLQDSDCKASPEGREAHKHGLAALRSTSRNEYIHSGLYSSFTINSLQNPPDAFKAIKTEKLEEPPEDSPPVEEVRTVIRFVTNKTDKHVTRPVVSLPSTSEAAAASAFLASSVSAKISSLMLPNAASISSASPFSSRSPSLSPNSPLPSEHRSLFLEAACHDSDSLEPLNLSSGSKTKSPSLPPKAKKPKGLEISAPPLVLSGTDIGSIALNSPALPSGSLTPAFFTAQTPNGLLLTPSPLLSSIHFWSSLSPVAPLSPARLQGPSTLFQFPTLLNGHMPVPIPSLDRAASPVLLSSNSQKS
# Procedure, shortened: as §1
# FEV = biological target: T7, FEV (Homo sapiens, UniProt Q99581 1-238); details: protein: recombinant; tags: N-terminal GST; dsDNA, one strand shown
# T7 sequence: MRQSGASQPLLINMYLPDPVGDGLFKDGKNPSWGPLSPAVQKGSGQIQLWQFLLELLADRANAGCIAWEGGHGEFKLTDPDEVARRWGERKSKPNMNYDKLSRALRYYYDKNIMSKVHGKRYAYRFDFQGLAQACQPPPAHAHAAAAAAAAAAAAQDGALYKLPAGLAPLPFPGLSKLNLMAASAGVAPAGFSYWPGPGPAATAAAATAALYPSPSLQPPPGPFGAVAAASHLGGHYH
# Procedure, shortened: as §1
# ETV5 = ETV5 (Homo sapiens, UniProt P41161 1-510); details: protein: recombinant; tags: N-terminal GST; dsDNA, one strand shown
# ETV5, sequence (P41161 whole entry): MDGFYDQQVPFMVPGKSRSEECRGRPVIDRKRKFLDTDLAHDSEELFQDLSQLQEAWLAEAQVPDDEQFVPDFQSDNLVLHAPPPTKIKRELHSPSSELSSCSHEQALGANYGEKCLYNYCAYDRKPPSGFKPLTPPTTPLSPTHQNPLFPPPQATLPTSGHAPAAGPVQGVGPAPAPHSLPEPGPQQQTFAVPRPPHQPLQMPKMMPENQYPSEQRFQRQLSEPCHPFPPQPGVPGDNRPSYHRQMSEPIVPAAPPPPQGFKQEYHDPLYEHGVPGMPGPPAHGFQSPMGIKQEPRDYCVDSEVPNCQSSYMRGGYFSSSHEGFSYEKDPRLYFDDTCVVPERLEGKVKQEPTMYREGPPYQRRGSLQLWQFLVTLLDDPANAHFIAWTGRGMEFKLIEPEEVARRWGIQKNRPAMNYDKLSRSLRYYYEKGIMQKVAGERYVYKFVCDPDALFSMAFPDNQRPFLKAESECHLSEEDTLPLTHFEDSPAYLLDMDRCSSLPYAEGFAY
# Procedure, shortened: as §1
# HSF1 = HSF1 (Homo sapiens, UniProt Q00613 1-529); details: protein: recombinant; tags: N-terminal GST; chain copies: 3; dsDNA, one strand shown
# HSF1, sequence (Q00613 whole entry): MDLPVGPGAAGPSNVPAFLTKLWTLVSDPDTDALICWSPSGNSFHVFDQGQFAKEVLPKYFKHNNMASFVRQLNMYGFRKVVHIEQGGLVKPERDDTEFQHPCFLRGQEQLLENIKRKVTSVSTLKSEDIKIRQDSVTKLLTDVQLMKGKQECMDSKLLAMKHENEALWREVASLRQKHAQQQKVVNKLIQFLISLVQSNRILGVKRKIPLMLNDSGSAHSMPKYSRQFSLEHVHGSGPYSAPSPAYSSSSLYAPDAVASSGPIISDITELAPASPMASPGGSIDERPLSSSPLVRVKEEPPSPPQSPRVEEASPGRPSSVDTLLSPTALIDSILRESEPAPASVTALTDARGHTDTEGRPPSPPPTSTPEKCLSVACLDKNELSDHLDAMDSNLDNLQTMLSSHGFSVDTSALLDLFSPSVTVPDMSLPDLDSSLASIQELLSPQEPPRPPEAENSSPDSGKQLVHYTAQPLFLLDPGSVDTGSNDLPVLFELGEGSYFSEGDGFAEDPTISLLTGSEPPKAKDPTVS
# Procedure, shortened: as §1
# SPIC = biological target: T8, SPIC (Homo sapiens, UniProt Q8N5J4 1-248); details: protein: recombinant; tags: N-terminal GST; dsDNA, one strand shown
# T8 sequence: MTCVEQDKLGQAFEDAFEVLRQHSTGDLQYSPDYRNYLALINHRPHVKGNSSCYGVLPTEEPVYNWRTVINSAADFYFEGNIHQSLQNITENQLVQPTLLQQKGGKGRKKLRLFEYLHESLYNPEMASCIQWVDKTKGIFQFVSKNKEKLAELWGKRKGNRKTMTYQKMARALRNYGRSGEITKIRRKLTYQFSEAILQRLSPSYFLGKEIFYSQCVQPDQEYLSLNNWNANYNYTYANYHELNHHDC
# Procedure, shortened: as §1
# ELF4 = ELF4 (Homo sapiens, UniProt Q99607 1-663); details: protein: recombinant; tags: N-terminal GST; dsDNA, one strand shown
# ELF4, sequence (Q99607 whole entry): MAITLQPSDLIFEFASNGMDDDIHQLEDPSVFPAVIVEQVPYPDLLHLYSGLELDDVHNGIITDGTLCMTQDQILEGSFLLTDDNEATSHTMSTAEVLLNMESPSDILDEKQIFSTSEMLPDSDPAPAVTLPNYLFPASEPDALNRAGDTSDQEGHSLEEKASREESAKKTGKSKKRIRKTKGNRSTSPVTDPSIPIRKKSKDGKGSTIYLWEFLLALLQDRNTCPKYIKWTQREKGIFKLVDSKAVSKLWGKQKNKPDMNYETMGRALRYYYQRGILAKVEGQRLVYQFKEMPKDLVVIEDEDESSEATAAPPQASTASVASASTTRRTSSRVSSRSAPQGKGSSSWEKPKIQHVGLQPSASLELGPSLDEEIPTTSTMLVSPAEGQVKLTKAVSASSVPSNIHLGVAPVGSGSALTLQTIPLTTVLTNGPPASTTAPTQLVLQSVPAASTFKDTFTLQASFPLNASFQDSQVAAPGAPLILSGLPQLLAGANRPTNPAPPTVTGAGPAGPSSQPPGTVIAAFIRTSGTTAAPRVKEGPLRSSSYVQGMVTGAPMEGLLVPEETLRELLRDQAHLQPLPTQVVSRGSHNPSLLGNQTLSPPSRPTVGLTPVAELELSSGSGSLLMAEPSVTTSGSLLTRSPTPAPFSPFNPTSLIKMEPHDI
# Procedure, shortened: as §1
# ELK4 = biological target: T9, ELK4 (Homo sapiens, UniProt P28324-2 1-405); details: protein: recombinant; tags: N-terminal GST; dsDNA, one strand shown
# T9 sequence: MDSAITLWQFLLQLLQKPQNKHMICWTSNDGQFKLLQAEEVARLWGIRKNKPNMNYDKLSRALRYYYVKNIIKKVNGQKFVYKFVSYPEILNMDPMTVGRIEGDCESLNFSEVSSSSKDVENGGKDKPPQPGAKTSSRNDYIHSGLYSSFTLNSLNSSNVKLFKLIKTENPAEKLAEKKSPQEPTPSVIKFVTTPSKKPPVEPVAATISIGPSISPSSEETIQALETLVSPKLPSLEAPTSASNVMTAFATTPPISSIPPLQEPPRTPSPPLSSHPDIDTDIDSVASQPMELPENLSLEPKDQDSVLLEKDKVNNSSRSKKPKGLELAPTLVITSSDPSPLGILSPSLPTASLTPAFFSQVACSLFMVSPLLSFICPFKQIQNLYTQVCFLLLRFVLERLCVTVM
# Procedure, shortened: as §1
# ETV2 = biological target: T10, ETV2 (Homo sapiens, UniProt O00321 1-342); details: protein: recombinant; tags: N-terminal GST; dsDNA, one strand shown
# T10 sequence: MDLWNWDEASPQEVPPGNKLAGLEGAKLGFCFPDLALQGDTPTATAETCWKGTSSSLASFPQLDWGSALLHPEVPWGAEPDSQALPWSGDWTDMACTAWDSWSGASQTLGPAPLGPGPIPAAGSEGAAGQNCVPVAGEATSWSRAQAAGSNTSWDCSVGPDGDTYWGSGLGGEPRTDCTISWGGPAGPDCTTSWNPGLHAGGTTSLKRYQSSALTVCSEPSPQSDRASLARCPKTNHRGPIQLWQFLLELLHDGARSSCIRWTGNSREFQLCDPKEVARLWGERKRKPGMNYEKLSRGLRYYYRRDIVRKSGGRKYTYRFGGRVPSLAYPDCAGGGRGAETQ
# Procedure, shortened: as §1
# ELF3 = biological target: T11, ELF3 (Homo sapiens, UniProt P78545 1-371); details: protein: recombinant; tags: N-terminal GST; dsDNA, one strand shown
# T11 sequence: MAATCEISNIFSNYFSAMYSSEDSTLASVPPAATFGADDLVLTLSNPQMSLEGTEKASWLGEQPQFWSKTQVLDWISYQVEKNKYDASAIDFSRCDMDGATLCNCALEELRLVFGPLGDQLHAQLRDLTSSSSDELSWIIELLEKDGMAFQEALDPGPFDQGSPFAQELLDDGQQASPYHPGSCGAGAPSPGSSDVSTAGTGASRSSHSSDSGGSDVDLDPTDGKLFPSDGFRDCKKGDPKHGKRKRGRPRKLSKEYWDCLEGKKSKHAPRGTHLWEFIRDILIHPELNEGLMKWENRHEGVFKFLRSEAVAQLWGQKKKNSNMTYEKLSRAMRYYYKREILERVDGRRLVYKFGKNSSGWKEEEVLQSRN
# Procedure, shortened: as §1
# CRX = CRX (Homo sapiens, UniProt O43186 1-299); details: protein: recombinant; tags: N-terminal GST; dsDNA, one strand shown
# CRX, sequence (O43186 whole entry): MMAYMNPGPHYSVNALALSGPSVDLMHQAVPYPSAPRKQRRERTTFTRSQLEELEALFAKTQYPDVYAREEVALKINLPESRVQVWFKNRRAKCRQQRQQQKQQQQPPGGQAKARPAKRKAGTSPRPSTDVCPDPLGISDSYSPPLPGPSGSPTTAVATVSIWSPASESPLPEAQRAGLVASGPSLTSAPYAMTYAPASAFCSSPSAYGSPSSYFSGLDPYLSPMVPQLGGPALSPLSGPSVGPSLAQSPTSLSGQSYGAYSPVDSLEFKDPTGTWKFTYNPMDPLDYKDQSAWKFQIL
# Procedure, shortened: as §1
# ETV1 = ETV1 (Homo sapiens, UniProt P50549 1-477); details: protein: recombinant; tags: N-terminal GST; dsDNA, one strand shown
# ETV1, sequence (P50549 whole entry): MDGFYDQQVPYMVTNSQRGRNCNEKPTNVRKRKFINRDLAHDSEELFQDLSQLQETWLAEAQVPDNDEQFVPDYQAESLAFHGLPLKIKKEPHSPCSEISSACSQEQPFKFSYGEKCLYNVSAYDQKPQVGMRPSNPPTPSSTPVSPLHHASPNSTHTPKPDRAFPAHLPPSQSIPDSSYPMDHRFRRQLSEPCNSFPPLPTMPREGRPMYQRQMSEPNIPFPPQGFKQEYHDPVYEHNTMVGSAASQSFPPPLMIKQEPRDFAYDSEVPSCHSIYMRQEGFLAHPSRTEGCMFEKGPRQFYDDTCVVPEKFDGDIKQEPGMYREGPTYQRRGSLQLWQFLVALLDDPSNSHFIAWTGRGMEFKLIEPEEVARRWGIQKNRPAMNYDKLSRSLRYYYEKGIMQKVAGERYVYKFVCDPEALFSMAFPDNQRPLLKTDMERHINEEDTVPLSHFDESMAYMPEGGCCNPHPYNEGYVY
# Procedure, shortened: as §1
sequence,measurement,setting,value
TGCACT,binding signal,FLI1,"1.37 fold enrichment (6-mer frequency, TF over GST control)"
same,binding signal,ELK1,"1.58 fold enrichment (6-mer frequency, TF over GST control)"
same,binding signal,GABPA,"1.4 fold enrichment (6-mer frequency, TF over GST control)"
same,binding signal,ERG,"1.43 fold enrichment (6-mer frequency, TF over GST control)"
same,binding signal,ELF1,"1.42 fold enrichment (6-mer frequency, TF over GST control)"
same,binding signal,EHF,"1.3 fold enrichment (6-mer frequency, TF over GST control)"
same,binding signal,SPI1,"1.68 fold enrichment (6-mer frequency, TF over GST control)"
same,binding signal,SPIB,"1.21 fold enrichment (6-mer frequency, TF over GST control)"
same,binding signal,ELK3,"1.26 fold enrichment (6-mer frequency, TF over GST control)"
same,binding signal,FEV,"1.51 fold enrichment (6-mer frequency, TF over GST control)"
same,binding signal,ETV5,"1.37 fold enrichment (6-mer frequency, TF over GST control)"
same,binding signal,HSF1,"1.02 fold enrichment (6-mer frequency, TF over GST control)"
same,binding signal,SPIC,"1.33 fold enrichment (6-mer frequency, TF over GST control)"
same,binding signal,ELF4,"1.33 fold enrichment (6-mer frequency, TF over GST control)"
same,binding signal,ELK4,"1.31 fold enrichment (6-mer frequency, TF over GST control)"
same,binding signal,ETV2,"1.46 fold enrichment (6-mer frequency, TF over GST control)"
same,binding signal,ELF3,"1.55 fold enrichment (6-mer frequency, TF over GST control)"
same,binding signal,CRX,"1.06 fold enrichment (6-mer frequency, TF over GST control)"
same,binding signal,ETV1,"1.33 fold enrichment (6-mer frequency, TF over GST control)"
